In the supplement of paper PMC7411054:
Where a name gives a salt, the structure may show the parent alone.

Tests used:
Test in all cases: lowest phenotypically active concentration; higher = less potent
Conditions in all cases: treatment time: 24 h
[1] = system: HepG2-ACTB-RAB5A
How it was run: (§1)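 Two criteria together defined phenotypic activity: deviation and reproducibility. Deviation meant ≥3 of 4 wells beyond the 95th percentile of Euclidean distances in solvent control wells, and reproducibility meant a median replicate Pearson correlation above the 95th percentile of non-replicates. Wells had been treated for 24 h at 0.3, 1, 3 or 9 µM in fifteen gene-edited A549, HepG2 and WPMY1 reporter lines before live imaging.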

[2] = system: HepG2-CANX-COX4
How it was run: as §1

[3] = system: HepG2-GM130-SQSTM1
How it was run: as §1

[4] = system: HepG2-TP53BP1-CLTA
How it was run: as §1

[5] = system: HepG2-TUBA1B-RELA
How it was run: as §1

[6] = system: WPMY1-ACTB-RAB5A
How it was run: as §1

[7] = system: WPMY1-CANX-COX4
How it was run: as §1

[8] = system: WPMY1-GM130-SQSTM1
How it was run: as §1

[9] = system: WPMY1-TP53BP1-CLTA
How it was run: as §1

[10] = system: WPMY1-TUBA1B-RELA
How it was run: as §1

| SMILES | lowest phenotypically active concentration [1] | lowest phenotypically active concentration [2] | lowest phenotypically active concentration [3] | lowest phenotypically active concentration [4] | lowest phenotypically active concentration [5] | lowest phenotypically active concentration [6] | lowest phenotypically active concentration [7] | lowest phenotypically active concentration [8] | lowest phenotypically active concentration [9] | lowest phenotypically active concentration [10] |
| --- | --- | --- | --- | --- | --- | --- | --- | --- | --- | --- |
| CON(C)C(=O)N1N=C(c2cc(F)ccc2F)S[C@@]1(CCCN)c1ccccc1 [ARRY 520 trifluoroacetate] | ≤ 0.3 µM | ≤ 0.3 µM | ≤ 0.3 µM | ≤ 0.3 µM | ≤ 0.3 µM | ≤ 0.3 µM | ≤ 0.3 µM | ≤ 0.3 µM | ≤ 0.3 µM | ≤ 0.3 µM |
| COc1cc(C[C@H]2C(=O)OC[C@@H]2Cc2ccc(OC)c(OC)c2)ccc1O [Arctigenin] | 9 µM | 9 µM | 9 µM | 1 µM | 1 µM | – | – | – | – | – |
| O=C1NC(=O)[C@@H](c2cn3c4c(cccc24)CCC3)[C@@H]1c1c[nH]c2ccccc12 [tivantinib] | 1 µM | 1 µM | 1 µM | 1 µM | 1 µM | ≤ 0.3 µM | 1 µM | 1 µM | 1 µM | 1 µM |
| COc1cc(N2CCC(O)CC2)ccc1Nc1cc(Nc2ccccc2S(=O)(=O)C(C)C)c2cc[nH]c2n1 [Mps1-IN-1 dihydrochloride] | ≤ 0.3 µM | ≤ 0.3 µM | ≤ 0.3 µM | ≤ 0.3 µM | 1 µM | 9 µM | ≤ 0.3 µM | 3 µM | 3 µM | – |
| C#Cc1cccc(Nc2ncnc3cc(OCCOC)c(OCCOC)cc23)c1 [erlotinib] | 3 µM | 3 µM | 3 µM | 9 µM | 3 µM | – | – | – | – | – |
| FC(F)(F)c1ccc(/C=C/c2nc(COc3ccc(CCCCn4ccnn4)cc3)co2)cc1 | ≤ 0.3 µM | ≤ 0.3 µM | ≤ 0.3 µM | ≤ 0.3 µM | ≤ 0.3 µM | – | – | – | – | – |
| O=C1NC(=O)C(c2ccccc2[N+](=O)[O-])=C1Nc1ccc(O)c(Cl)c1 | 9 µM | 9 µM | 9 µM | 3 µM | 3 µM | 9 µM | – | – | – | – |
| COc1cc2ncnc(Nc3ccc(O)c(Br)c3)c2cc1OC | 3 µM | 9 µM | 9 µM | 3 µM | 3 µM | 3 µM | 3 µM | 3 µM | 3 µM | – |
| COc1ccc2c(NC(=O)Nc3cccc(C(F)(F)F)n3)ccnc2c1 | 9 µM | 1 µM | 9 µM | 9 µM | 3 µM | 1 µM | 1 µM | 3 µM | 1 µM | – |
| Nc1nc(Cl)nc2c1ncn2[C@@H]1O[C@H](CO)[C@@H](O)[C@@H]1F [clofarabine] | ≤ 0.3 µM | ≤ 0.3 µM | ≤ 0.3 µM | ≤ 0.3 µM | ≤ 0.3 µM | ≤ 0.3 µM | 9 µM | 3 µM | ≤ 0.3 µM | ≤ 0.3 µM |
| CC1=C(C(=O)Nc2cc3cn[nH]c3cc2F)C(c2ccc(C(F)(F)F)cc2)CC(=O)N1 (stereo not drawn) | ≤ 0.3 µM | ≤ 0.3 µM | ≤ 0.3 µM | ≤ 0.3 µM | ≤ 0.3 µM | ≤ 0.3 µM | ≤ 0.3 µM | ≤ 0.3 µM | 3 µM | ≤ 0.3 µM |
| COc1ccc(-c2cc3c(C)nc(N)nc3n([C@H]3CC[C@H](OCCO)CC3)c2=O)cn1 | ≤ 0.3 µM | ≤ 0.3 µM | ≤ 0.3 µM | ≤ 0.3 µM | ≤ 0.3 µM | ≤ 0.3 µM | ≤ 0.3 µM | ≤ 0.3 µM | ≤ 0.3 µM | ≤ 0.3 µM |
| CC(=O)O[C@@]12CO[C@@H]1C[C@H](O)[C@@]1(C)C(=O)[C@H](O)C3=C(C)[C@@H](OC(=O)[C@H](O)[C@@H](NC(=O)OC(C)(C)C)c4ccccc4)C[C@](O)([C@@H](OC(=O)c4ccccc4)[C@H]21)C3(C)C [Docetaxel] | ≤ 0.3 µM | ≤ 0.3 µM | ≤ 0.3 µM | ≤ 0.3 µM | ≤ 0.3 µM | ≤ 0.3 µM | ≤ 0.3 µM | ≤ 0.3 µM | ≤ 0.3 µM | ≤ 0.3 µM |
| C/C=C1\NC(=O)[C@H]2CSSCCC=C[C@H](CC(=O)N[C@H](C(C)C)C(=O)N2)OC(=O)[C@H](C(C)C)NC1=O | ≤ 0.3 µM | ≤ 0.3 µM | ≤ 0.3 µM | ≤ 0.3 µM | ≤ 0.3 µM | ≤ 0.3 µM | ≤ 0.3 µM | ≤ 0.3 µM | ≤ 0.3 µM | ≤ 0.3 µM |
| Cc1cc(C)cc(C(=O)NOCCCCCC(=O)NO)c1 | ≤ 0.3 µM | ≤ 0.3 µM | 1 µM | 1 µM | ≤ 0.3 µM | 1 µM | ≤ 0.3 µM | ≤ 0.3 µM | ≤ 0.3 µM | ≤ 0.3 µM |
| Cc1noc(C)c1-c1cc(O)cc(C(O)c2ccccc2)c1 (stereo not drawn) | 3 µM | 3 µM | 3 µM | 3 µM | 3 µM | 3 µM | 3 µM | 1 µM | 3 µM | 3 µM |

| SMILES | lowest phenotypically active concentration [1] | lowest phenotypically active concentration [2] | lowest phenotypically active concentration [3] | lowest phenotypically active concentration [4] | lowest phenotypically active concentration [5] | lowest phenotypically active concentration [6] | lowest phenotypically active concentration [7] | lowest phenotypically active concentration [8] | lowest phenotypically active concentration [9] | lowest phenotypically active concentration [10] |
| --- | --- | --- | --- | --- | --- | --- | --- | --- | --- | --- |
| Cc1cn(CCN2CCN(c3ccccc3-c3cc(C#N)cc(C(=O)NCCCN4CCCC4)c3)CC2)c2ccccc12 | 1 µM | 9 µM | 3 µM | 3 µM | 3 µM | 3 µM | 3 µM | 3 µM | 3 µM | 3 µM |
| O=C1NCCN1CCN1CCC(c2cn(-c3ccc(F)cc3)c3ccc(Cl)cc23)CC1 [sertindole] | 9 µM | 9 µM | 3 µM | 3 µM | 3 µM | 9 µM | 3 µM | 9 µM | 9 µM | 3 µM |
| O=C(Cc1ccc(-c2ccc(OCCN3CCOCC3)cc2)cn1)NCc1ccccc1 | ≤ 0.3 µM | ≤ 0.3 µM | ≤ 0.3 µM | ≤ 0.3 µM | ≤ 0.3 µM | ≤ 0.3 µM | ≤ 0.3 µM | ≤ 0.3 µM | ≤ 0.3 µM | ≤ 0.3 µM |
| CC[C@H](CO)Nc1nc(NCc2ccc(-c3ccccn3)cc2)c2ncn(C(C)C)c2n1 | ≤ 0.3 µM | ≤ 0.3 µM | ≤ 0.3 µM | ≤ 0.3 µM | ≤ 0.3 µM | ≤ 0.3 µM | ≤ 0.3 µM | ≤ 0.3 µM | ≤ 0.3 µM | ≤ 0.3 µM |
| COc1cc(C(=O)NC2CCN(C)CC2)c(F)cc1Nc1ncc2c(n1)N(C1CCCC1)CC(F)(F)C(=O)N2C [TAK 960 hydrochloride] | ≤ 0.3 µM | ≤ 0.3 µM | ≤ 0.3 µM | ≤ 0.3 µM | ≤ 0.3 µM | ≤ 0.3 µM | 1 µM | ≤ 0.3 µM | ≤ 0.3 µM | ≤ 0.3 µM |
| Cc1cc(Nc2cc(C)c(C#N)c(NC(C)CCCC(C)(C)O)n2)n[nH]1 (stereo not drawn) [TC-A 2317 hydrochloride] | 1 µM | 1 µM | ≤ 0.3 µM | ≤ 0.3 µM | ≤ 0.3 µM | 1 µM | 1 µM | 1 µM | ≤ 0.3 µM | 1 µM |
| O=C(CCCCCCC(=O)Nc1cccnc1)NO [Pyroxamide] | 3 µM | 3 µM | 3 µM | 3 µM | 3 µM | 9 µM | 3 µM | 3 µM | 3 µM | 3 µM |
| C[C@@H](Oc1cc(-n2cnc3ccc(CN4CCN(C)CC4)cc32)sc1C(N)=O)c1ccccc1C(F)(F)F | ≤ 0.3 µM | ≤ 0.3 µM | ≤ 0.3 µM | ≤ 0.3 µM | ≤ 0.3 µM | ≤ 0.3 µM | 3 µM | ≤ 0.3 µM | ≤ 0.3 µM | ≤ 0.3 µM |
| Nc1ncnc2c1nc(Cl)n2C1O[C@H](CO)[C@@H](O)[C@H]1O (stereo partly drawn) [8-Chloroadenosine] | 1 µM | 3 µM | 1 µM | 3 µM | 3 µM | 9 µM | 3 µM | 3 µM | 3 µM | 3 µM |
| COc1cc(N2CCN(C)CC2)ccc1Nc1nccc(-c2cn(C)c3cnccc23)n1 | 3 µM | 1 µM | 1 µM | 1 µM | 1 µM | 1 µM | ≤ 0.3 µM | 1 µM | 1 µM | 1 µM |
| Nc1ccc(-c2ccc3ncc4ccc(=O)n(-c5cccc(C(F)(F)F)c5)c4c3c2)cn1 [Torin 2] | ≤ 0.3 µM | ≤ 0.3 µM | ≤ 0.3 µM | ≤ 0.3 µM | ≤ 0.3 µM | ≤ 0.3 µM | ≤ 0.3 µM | ≤ 0.3 µM | ≤ 0.3 µM | ≤ 0.3 µM |
| CN1c2ccccc2C(=O)N2CCc3c([nH]c4ccccc34)[C@H]21 [Evodiamine] | 1 µM | 3 µM | 3 µM | 3 µM | 3 µM | 1 µM | 1 µM | 1 µM | 1 µM | 1 µM |
| CNC(=O)Nc1ccc(-c2nc(N3CC4CCC(C3)O4)c3cnn(C4CCC5(CC4)OCCO5)c3n2)cc1 | ≤ 0.3 µM | ≤ 0.3 µM | ≤ 0.3 µM | ≤ 0.3 µM | ≤ 0.3 µM | ≤ 0.3 µM | ≤ 0.3 µM | ≤ 0.3 µM | ≤ 0.3 µM | ≤ 0.3 µM |
| Cc1ccc(NC(=O)c2ccc(CN3CCN(C)CC3)cc2)cc1Nc1nc(-c2cccnc2)cs1 [masitinib] | 3 µM | 3 µM | 3 µM | 3 µM | 9 µM | 3 µM | 3 µM | ≤ 0.3 µM | 9 µM | 9 µM |
| COc1cc([C@@H]2c3cc4c(cc3[C@@H](O[C@@H]3O[C@@H]5CO[C@@H](c6cccs6)O[C@H]5[C@H](O)[C@H]3O)[C@H]3COC(=O)[C@H]23)OCO4)cc(OC)c1O [teniposide] | ≤ 0.3 µM | ≤ 0.3 µM | ≤ 0.3 µM | ≤ 0.3 µM | ≤ 0.3 µM | ≤ 0.3 µM | ≤ 0.3 µM | ≤ 0.3 µM | ≤ 0.3 µM | ≤ 0.3 µM |
